Drawing on PubChem BioAssay (NCATS), this text covers Potency, max response and outcome for 29 compounds.

Each structure is given as a SMILES string. Records with an inconclusive call do not appear. Unmarked numbers belong to inactive results. Activity calls are given as the source filed them. Calls come from the whole dose curve; as a rule, active = well fitted inhibition curve with a large enough effect; inconclusive = small, poorly fitted or top-dose-only effect; inactive = flat fitted curve, though single readings scatter.

Common to all, as to assay: Cytotoxic Profiling of Annotated Libraries Using Quantitative High-Throughput Screening (AID 1296008); note: nearly all actives have a fitted effect of over 60% in size
Common to all, as to conditions: Five cell lines viability, CellTiter-Glo ATP luminescence, 48-72 h; max response: active compounds read low

The subject of one experiment is CRL-7250. The method in brief:
(§1)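 Cytotoxicity was measured as CellTiter-Glo ATP luminescence, read after 10 min at room temperature. Compound treatment of the cells lasted 48 or 72 hr at 37 degrees Celsius in a qHTS format.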

The test system of a further experiment is HEK293. The method in brief: as §1
In another experiment the test system is HaCat. A digest of the protocol:
as §1
% is set by controls: 0 for no effect and ±100 for the full control effect; potency is the fitted concentration of half-maximal effect.

For `COc1cc(CCC2=NN=C(NC(=O)c3ccc(N4C[C@@H](C)N[C@@H](C)C4)cc3)C2)cc(OC)c1`, the Potency in the experiment with CRL-7250 is 10.3 µM (active); in the experiment on HEK293 it was 18.4 µM (active). Also, in the experiment with HaCat, the max response is -66.4%.

In the case of `O=C1Nc2nc(-c3c(O)cccc3OCC3CC3)cc([C@@H]3CCCNC3)c2CO1`, in the experiment on CRL-7250, the max response was -29.4%. The Potency with HEK293 is 20.6 µM (active).

Regarding `Fc1ccc(-c2nc(C3CCNCC3)sc2-c2ccnc(NC3CC3)n2)cc1`, the outcome in the experiment with CRL-7250 was inactive. Besides, the Potency in the experiment on HEK293 is 1.64 µM (active); with HaCat it was 5.17 µM (active).

Turning to `COc1cc2nc(C3CC3)nc(N3CCN(c4ccccc4OC)CC3)c2cc1OC`, the max response in the experiment on CRL-7250 was -2.72%; with HaCat it was -4.62%. In the experiment with HEK293, the Potency was 18.4 µM (active).

Turning to `CC(C)=CCCC1(C)/C=C/C(OC(=O)C=C(C)C)C(C)(O)/C=C/C(=O)/C(CO)=C\C1` (stereo unspecified), in the experiment on CRL-7250, the max response is -29.1%. Further, the Potency with HEK293 is 2.52 µM (active).

Take `C=C1C(=O)O[C@@H]2[C@H]3C(C)=CC(=O)C3=C(C)CC[C@@H]12`: the Potency in the experiment with CRL-7250 was 7.31 µM (active); in the experiment with HEK293, 2.06 µM (active).

Regarding `COC(=O)CC1OC(C)C2=C(O)c3c(O)cccc3C(=O)C23OC13` (stereo unspecified), the Potency in the experiment on CRL-7250 is 4.04 µM (active); with HEK293, 2.86 µM (active).

For the compound `OC1C=C2C3CN(Cc4cc5c(cc43)OCO5)C2CC1O` (stereo unspecified), the Potency with CRL-7250 was 8.2 µM (active); in the experiment on HEK293, 6.51 µM (active).

On to `Cc1nnc(C[C@@H]2C=C(c3ccc(Cl)cc3)c3ccccc3-n3c(C)nnc32)o1`, for which the Potency was 0.651 µM (active) in the experiment with CRL-7250 and 1.16 µM (active) in the experiment with HEK293. In addition, the max response in the experiment with HaCat is -1.46%.

Consider `Fc1ccc2[nH]ccc2c1-c1nc(N2CCOCC2)c2sc(CN3CCN(CC4CC4)CC3)cc2n1`, for which the max response with CRL-7250 is -20.6%. Also, the Potency in the experiment on HEK293 is 18.4 µM (active).

Consider `Cn1c(=O)c2c(ncn2Cc2ccc(C(C)(C)C)cc2)n(C)c1=O`, for which the figures for the Potency in the experiment with CRL-7250 and in the experiment with HEK293 were 1.3 µM (active) and 1.64 µM (active), respectively. The max response with HaCat is -22.1%.

Take `CC#CC(=O)Nc1ccc2ncnc(Nc3cccc(Br)c3)c2c1`: the Potency with CRL-7250 is 6.51 µM (active); in the experiment with HEK293, 3.66 µM (active); with HaCat, 0.0326 µM (active).

Turning to `Cn1ncc(Cl)c1-c1cc(C(=O)N[C@H](CN)Cc2ccc(F)c(F)c2)sc1Cl`, the max response with CRL-7250 is -4.08%. Further, the Potency in the experiment on HEK293 is 1.3 µM (active).

As to `O=C1C(Cc2ccc(O)cc2)N2C(=O)CCN(C(=O)NCc3ccccc3)C2CN1Cc1cccc2ccccc12` (stereo unspecified), the Potency in the experiment with CRL-7250 is 4.61 µM (active); in the experiment on HEK293, 4.11 µM (active); with HaCat, 5.8 µM (active).

As for `CN1CCN(c2ccc(Nc3cc(-c4cccc(-n5ccc6cc(C7CC7)cc(F)c6c5=O)c4CO)cn(C)c3=O)nc2)CC1`, the values for the Potency in the experiment on CRL-7250, with HEK293 and with HaCat were 23.1 µM (active), 11.6 µM (active) and 18.4 µM (active), respectively.

Regarding `C=C1C(=O)O[C@H]2/C=C(/C)[C@@H](OC(C)=O)C/C=C(\C)C[C@@H](OC(=O)/C(=C/C)COC(=O)/C(=C/C)CO)[C@@H]12`, the figures for the Potency with CRL-7250 and in the experiment with HEK293 were 8.93 µM (active) and 3.17 µM (active), respectively.

Regarding `CCn1c2ccccc2c2cc(Nc3ccnc(NCCCN4CCOCC4)n3)ccc21`, the Potency with CRL-7250 is 18.4 µM (active); in the experiment on HEK293 it was 9.2 µM (active).

For the compound `COc1cc(NC(=O)c2cccc(-n3cc(NC(=O)Nc4cccc(C)c4)cn3)c2)cc(OC)c1OC`, in the experiment on CRL-7250, the result was inactive. In the experiment on HEK293, the Potency was 9.2 µM (active). The max response with HaCat was 3.54%.

Turning to `CC(C)S(=O)(=O)Nc1ccc(F)c(C(=O)c2c[nH]c3ncc(-c4cccnc4)cc23)c1F`, the Potency in the experiment on CRL-7250 is 18.4 µM (active); in the experiment with HEK293, 14.6 µM (active).

In the case of `C=C1C(=O)OC2/C=C(\COC(C)=O)CC/C=C(\C=O)CC(OC(=O)CC(C)C)C12` (stereo unspecified), the Potency is 7.96 µM (active) in the experiment on CRL-7250 and 2.82 µM (active) in the experiment on HEK293.

Take `C=C1C(=O)O[C@@H]2C[C@H](C)[C@@H]3CC(=O)C(C)=C3C[C@H]12`: the values for the Potency with CRL-7250, in the experiment with HEK293 and with HaCat were 10.3 µM (active), 8.2 µM (active) and 14.6 µM (active), respectively.

With `C[C@@H](N[C@H]1CCCC[C@@H]1NC(=O)c1ccc(Cl)cc1)c1cccc2ccccc12`, the max response in the experiment with CRL-7250 was 0.829%; with HaCat it was -13%. The Potency with HEK293 is 20.6 µM (active).

In the case of `COC1CC(=O)C23C(=O)NC(Cc4c[nH]c5ccccc45)C2C(C)C2(C)OC2C3/C=C/CC(C)CC1O` (stereo unspecified), the Potency with CRL-7250 is 5.02 µM (active); in the experiment on HEK293, 7.09 µM (active).

In the case of `N#Cc1ccc(Nc2nc(-c3ccc(O)cc3O)cs2)cc1C(F)(F)F`, the figures for the Potency with CRL-7250, with HEK293 and with HaCat were 5.8 µM (active), 3.26 µM (active) and 7.31 µM (active), respectively.

Turning to `C=CC(=O)Nc1ccc2ncnc(Nc3cccc(Br)c3)c2c1`, the values for the Potency in the experiment on CRL-7250, in the experiment with HEK293 and in the experiment on HaCat were 5.8 µM (active), 20.6 µM (active) and 0.0461 µM (active), respectively.

Turning to `C[C@@H]1O[C@@H](O[C@H]2[C@H](OC(=O)[C@]34CCC(C)(C)C[C@H]3C3=CCC5[C@@]6(C)C[C@H](O)[C@H](O[C@@H]7O[C@H](CO)[C@@H](O)[C@H](O)[C@H]7O)[C@](CO)(C(=O)O)C6CC[C@@]5(C)[C@]3(C)C[C@H]4O)OC[C@H](O)[C@@H]2O)[C@H](O)[C@H](O)[C@H]1O[C@@H]1OC[C@@H](O)[C@H](O[C@@H]2OC[C@](O)(CO)[C@H]2O)[C@H]1O` (stereo partly specified), the Potency was 1.38 µM (active) in the experiment on CRL-7250 and 0.692 µM (active) in the experiment on HEK293.

On to `COc1cc(S(C)(=O)=O)ccc1Nc1nc2ccc(-c3ccc(NC(=O)[C@H](C)c4ccc(F)cc4)cc3)cn2n1`, for which the compound was classed as inactive in the experiment with CRL-7250. The Potency with HEK293 is 0.331 µM (active).

Regarding `COCC(=O)NC/C=C/c1ccc2ncnc(Nc3ccc(Oc4ccc(C)nc4)c(C)c3)c2c1`, the Potency in the experiment on CRL-7250 is 9.2 µM (active); with HEK293, 14.6 µM (active).

Consider `CCC(C)CC(=O)OC1C(=O)C(CO)=CC(O)C1C(C)C` (stereo unspecified), for which the results for the Potency with CRL-7250 and with HEK293 were 18.4 µM (active) and 8.2 µM (active), respectively.
